Here are results for 40 sequences from the OligoGym collection.
Note: reference of the scale not given here.

In one assay the target is PPM1E. Description: pooled miR-30 sensor sort-seq; sequence = guide strand. The following applies: shRNA.
Consider TAAAACTTTGGATTAAACCTGA, for which the sensor-assay potency score (higher = more potent) was -0.0256.
The same measure, in the same setting: then TTGCTTTCTTTGGTGCACCAGG, with -0.843.
For TTGCTTGCTTCTATTTGTGTGA, the sensor-assay potency score (higher = more potent) was -0.309.
TTTGGATTAAACCTGAATCTGT: the sensor-assay potency score (higher = more potent) was -0.682.
Still for that read-out and setting: then TTTCTCACAAGCATAACCTGGG, with 0.732; and TATTTGTGTGAGATCTAGGTAG, with 0.201; and TTTTAGATTGAAAACACTGTAC, with 0.00481.
Still for that read-out and setting: then TAGTTCAACAGCTTGGCCCTTT, with 0.206; and TATATTTGTAGAGCTGCTGCAG, with 0.13; and TACAGCTTTGTTCATGTCCCTC, with -0.388.
TTACATTTAAGAATTGAGCCAT registered a sensor-assay potency score (higher = more potent) of 0.639.
On the same count and under the same terms, then TAGATTGAAAACACTGTACTTT, with 0.776.

The target of the next assay is PPM1F. The assay is described as above. The following applies: shRNA.
For the sequence TTAAATTATATGACACAACAGG, the sensor-assay potency score (higher = more potent) is -0.831.
Still for that read-out and setting: the value for TTCTGGTCTGTGTGGCTCCATC was -1.7; that for TTTCCTGAGAAACATCTGGTCG was -0.801; that for TATGACACAACAGGTCATCTTG was -0.621.
TAAATTATATGACACAACAGGT displayed a sensor-assay potency score (higher = more potent) of -0.732.
In the case of TACCTCGCAGCATCCACGCCTC, the sensor-assay potency score (higher = more potent) is -0.377.
The same measure, in the same setting: the value for AAGGTCTGTCTGTAGCAGCTGT was -0.309; that for ATATCTGTAAATATGAACCCAC was -0.596; that for AACATCTGGTCGGTGCGCCGGA was -0.815.
For the sequence TCAAACACAGCAAAGTAGGCGC, the sensor-assay potency score (higher = more potent) is -0.108.
TTATATGACACAACAGGTCATC came in with a sensor-assay potency score (higher = more potent) of -0.681.
The same measure, in the same setting: then TCTGTCTGTAGCAGCTGTGAAA, with -1.23.

In another assay the target is PPM1J. The assay is described as above. The following applies: shRNA.
TCTTTTTGTAGGCCCAGCCGGT: the sensor-assay potency score (higher = more potent) was -1.16.
AAGTATCTCTACCAGGTCCTTT yielded a sensor-assay potency score (higher = more potent) of -0.98.
Take TAGCAGGTAGATCACAACCAGT: the sensor-assay potency score (higher = more potent) was -1.29.
TAGATCACAACCAGTGCACAGC: the sensor-assay potency score (higher = more potent) was -0.65.
Sequence TTGATGACCTCGGCGTAGCCTG showed a sensor-assay potency score (higher = more potent) of -0.901.
Take TTGGATATAGCGGACATCCCTT: the sensor-assay potency score (higher = more potent) is -0.328.
In turn, TTCCGGACAATGATGGCCCTGC came in with a sensor-assay potency score (higher = more potent) of 0.189.
Take ACAGTCAGTAGTGACATCCCAC: the sensor-assay potency score (higher = more potent) was -0.629.
In turn, TCGATCTTTTTGTAGGCCCAGC registered a sensor-assay potency score (higher = more potent) of -1.4.
As to TAGCACATCATCTGGGCAGTGC, the sensor-assay potency score (higher = more potent) is -0.403.
TACTCCTGTAACACTCCTCCGA showed a sensor-assay potency score (higher = more potent) of -0.279.
Regarding TTCACTGCCTAGCAGCTCTGGT, the sensor-assay potency score (higher = more potent) is -0.516.

In the next assay the target is PPP1R13B. Described as above. The following applies: shRNA.
TACACTGCTTTAACTGACTTAT: the sensor-assay potency score (higher = more potent) is -0.93.
As to TTCTACAACATCTCGACAGGTT, the sensor-assay potency score (higher = more potent) came out at 0.568.
TTGCTGTAGTCGACTTGTCCTC displayed a sensor-assay potency score (higher = more potent) of -0.682.
The same measure, in the same setting: then TTCACTGATTCGCTTGTCCATC, with -0.504.
